The source of these data is PubChem BioAssay (NCI).

Assay in all cases: NCI-60 one-dose screen, 48 h (100 = growth as untreated, 0 = no growth, -100 = all killed)
Holding throughout (details): 10 µM unless noted

Assay [1] has as its system SK-MEL-2 melanoma.
Assay [2] concerns EKVX NSCLC.
The test system of assay [3] is SN12C renal.
In assay [4] the test system is UO-31 renal.
In assay [5] the test system is TK-10 renal.
The test system of assay [6] is ACHN renal.
Assay [7] deals with CAKI-1 renal.
Assay [8] relates to A498 renal.
In assay [9] the test system is CCRF-CEM leukemia.
The subject of assay [10] is MOLT-4 leukemia.

This is part of a sample that, as a whole, favours compounds with a hit. Of some 83,000 tested, about 20% had one in any assay.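 Plates (96-well) were seeded with cells, treated with compound at one concentration, and incubated for 48 hours before percent growth was determined.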 Values without a mark were called inactive. The source made the active and inactive calls. The calls were made as follows: active = growth percent below 10; inactive = the rest.

Turning to `Cc1ccc2nc(SCc3ccccc3F)n(-c3ccccc3)c(=O)c2c1`, the growth is 102% in assay [1]; 59.9% in assay [2]; 90.6% in assay [3]; 83.7% in assay [4]; 90.2% in [5]; 92.9% in assay [6]. Besides, the growth in [7] is 83.3%; in assay [8], 137%; in assay [9], 73%; in [10], 73.3%.

Regarding `CC(C)(C)C(=O)C1CC(C#N)=C2C=Cc3c(ccc4ccccc34)N21` (stereo not given), the growth in assay [1] was 92.4%; in assay [2], 79.7%; in assay [3], 92.4%; in [4], 90.5%; in assay [5], 92.6%; in assay [6] it was 85.2%. For the same compound, the growth in [7] was 86.7%; in assay [8] it was 144%; in [9] it was 91.4%; in assay [10] it was 81.6%.

Turning to `COC(=O)c1cccc(Oc2ccc(NC(=O)Nc3cc(C(F)(F)F)ccc3F)cc2)c1`, the growth in assay [1] is 73.1%; in [2], 60.9%; in [3], 75.7%; in [4], 73.9%; in [5], 88.5%; in assay [6] it was 56.4%. Besides, the growth in assay [7] was 62.4%; in [8], 94.9%; in assay [9], 65%; in assay [10], 64.7%.

On to `Clc1ccccc1Nc1nnc(-c2c[nH]c3ccccc23)o1`, for which the growth in assay [1] is -2.89% (active); in assay [2], 18.7%; in assay [3] it was 26.6%; in assay [4] it was 33.1%; in assay [5], 69%; in assay [6] it was 39.9%. Further, the growth in [7] was 32.7%; in assay [8] it was 113%; in [9] it was 9.07% (active); in [10], 5.42% (active).

For `Cc1cccc(/C=C/c2ccc(NC(=S)NCCCCN(C)C)cc2)c1`, the growth in assay [1] is -79.6% (active); in [2], -90.5% (active); in [3], -84.5% (active); in assay [4] it was -93.2% (active); in assay [5], -89.8% (active); in assay [6], -100% (active). The growth in [7] is -89.6% (active); in assay [8], -83.7% (active); in assay [9], -36.6% (active); in assay [10], -16.1% (active).

Turning to `COc1ccc(NC(=O)CSc2nnc(-c3ccc(-c4nc5ccccc5[nH]4)cc3)o2)cc1`, the growth is 61.8% in assay [1]; 53.2% in assay [2]; 31% in assay [3]; 97.7% in assay [4]; 96.8% in [5]; 35.4% in assay [6]. Further, the growth in [7] is 41.5%; in assay [8], 147%; in assay [9] it was 50.7%; in assay [10] it was 35.9%.

Regarding `CC1CCc2c(sc3nc(SCC(=O)c4cccc(Br)c4)n(-c4ccccc4)c(=O)c23)C1` (stereo not given), the growth in assay [1] was 99.2%; in [2], 66.2%; in assay [3] it was 32.8%; in assay [4], 16.6%; in assay [5], -21.6% (active); in assay [6], -60.6% (active). Further, the growth in [7] is 6.39% (active); in assay [8] it was 114%; in assay [9], 35.3%; in assay [10], 28.6%.

With `Nc1nn2c(-c3cc4ccccc4oc3=O)ccnc2c1N=Nc1ccccc1`, the growth was 97.4% in [1]; 66.9% in assay [2]; 48.6% in assay [3]; 63.2% in [4]; 103% in assay [5]; 54.9% in assay [6]. Also, the growth is 81.8% in [7], 111% in assay [8], 101% in assay [9] and 113% in assay [10].

As to `COc1ccc(Nc2ncnc3sc4c(c23)CCN(Cc2ccccc2)C4)cc1`, the growth in [1] was 87.4%; in [2], 75.8%; in assay [3], 85.4%; in [4], 49%; in assay [5], 109%; in assay [6] it was 77%. Also, the growth was 52% in [7], 91.9% in [8], 73.5% in [9] and 62.4% in [10].

For the compound `Cc1ccc(NC(=O)N/N=C/c2c[nH]c3ccccc23)c(C)c1`, the growth was 20.5% in assay [1]; 34.7% in assay [2]; 15.9% in [3]; 26.6% in assay [4]; 30.5% in assay [5]; 22.8% in [6]. The growth is 29.1% in assay [7], 55.7% in [8], 10% in assay [9] and 6.25% (active) in [10].

Regarding `O=C(Nc1ccc(Cl)c(C(F)(F)F)c1)N1CCN(c2cc(-c3cn(-c4ccccc4)nc3-c3cccc(O)c3)ccn2)CC1`, the growth in assay [1] is -66.9% (active); in assay [2], -0.99% (active); in [3], 4.12% (active); in assay [4] it was 5.37% (active); in assay [5], 8.9% (active); in assay [6] it was 3.14% (active). For the same compound, the growth was 9.06% (active) in [7], 38.9% in [8], 0.607% (active) in assay [9] and 1.52% (active) in assay [10].

In the case of `O=C1NC(=S)/C(=C/c2cn(-c3ccccc3)nc2-c2ccccc2)S1`, the growth in assay [1] was -4.17% (active); in assay [2], 2.24% (active); in [3], 16%; in assay [4], 16.7%; in assay [5], 34.3%; in assay [6] it was 20.1%. Further, the growth was 28.3% in [7], -4.62% (active) in assay [8], 30.9% in assay [9] and 33.5% in assay [10].

For `CC(C)(C)OC(=O)N1CCC2(CC1)Oc1ccccc1[C@H]1CC(c3ccc(Br)cc3)=NN12`, the growth in [1] is 71.9%; in [2], 56.6%; in [3] it was 71.2%; in assay [4], 43%; in assay [5], 131%; in assay [6], 60%. The growth was 41.1% in [7], 98.7% in assay [8], 58.2% in [9] and 47% in assay [10].
